FBW7 activator: FBW7 E3 ligase activators, primary screen, biochemical, AlphaScreen, human | normalized activity (activation), % at 26.1 µM | AlphaScreen FBW7–phospho-cyclin E peptide binding, activator screen | F-box/WD repeat-containing protein 7 (Homo sapiens), Q969H0 | 650,000 tested, 0.13% active | AID 1259310, 2017; in the data active = normalized activity above about 1.9%;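 also: purified mutant Fbw7 with reduced substrate affinity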
GPR151 activ: activators of human GPR151, primary screen, cell-based, PathHunter beta-arrestin, luminescence | AID 1508602, 2020 | PathHunter beta-arrestin GPR151 cells | 650,000 tested, 1% active | activation, % at 11.2 µM; in the data active = activation above about 4.9%
Target sequence (Q8TDV0 whole entry, looked up): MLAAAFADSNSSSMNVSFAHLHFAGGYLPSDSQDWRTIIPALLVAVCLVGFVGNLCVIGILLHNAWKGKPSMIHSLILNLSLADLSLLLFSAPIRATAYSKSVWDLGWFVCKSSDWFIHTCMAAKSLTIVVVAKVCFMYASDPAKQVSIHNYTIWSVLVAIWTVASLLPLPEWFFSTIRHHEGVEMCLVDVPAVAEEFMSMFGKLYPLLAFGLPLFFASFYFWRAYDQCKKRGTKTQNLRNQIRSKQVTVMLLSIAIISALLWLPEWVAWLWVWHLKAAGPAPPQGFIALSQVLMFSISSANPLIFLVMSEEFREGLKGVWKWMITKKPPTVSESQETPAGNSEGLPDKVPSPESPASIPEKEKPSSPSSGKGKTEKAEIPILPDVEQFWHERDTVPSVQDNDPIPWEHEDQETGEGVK
TEAD-YAP inh: TEAD-YAP interaction inhibition, primary screen, TEAD-YAP interaction inhibitor project, luminescence, HEK-TIYL cells. 640,000 tested, 1.4% active. TEAD-Gal4/YAP UAS-luciferase luminescence. AID 1259422, 2018. inhibition, % at 9.12 µM; in the data active = inhibition above about 32%
MITF primary: MITF inhibitors, primary screen, biochemical, AlphaScreen, human; AlphaScreen MITF homodimerization, bead proximity signal; inhibition, % at 2.6 µM; 650,000 tested, 0.91% active; AID 1259374, 2018; in the data active = inhibition above about 50%
A number is an active result. The list is not random: actives were taken first. Their share in the collection is about 3.5%.

What do the screens show for `Cc1ccc(N(CC(=O)O)S(C)(=O)=O)c(C)c1`?
FBW7 activator: inactive; GPR151 activ: inactive; TEAD-YAP inh: inactive; MITF primary: inactive

How did c1ccc(-n2ncc3c(N4CCOCC4)ncnc32)cc1 do in these assays?
FBW7 activator: inactive; GPR151 activ: inactive; TEAD-YAP inh: 70; MITF primary: inactive

What do the screens show for `O=C(/C=C\Nc1cccc(F)c1)c1ccc2c(c1)OCO2`?
FBW7 activator: inactive; GPR151 activ: inactive; TEAD-YAP inh: 55.1; MITF primary: inactive

Results for C=CCN(c1ccccc1)S(=O)(=O)c1ccc(F)c(C(=O)NCCc2ccccc2)c1 ?
FBW7 activator: inactive; GPR151 activ: inactive; TEAD-YAP inh: 35.2; MITF primary: inactive

What do the screens show for `CC12C(=O)N(c3ccc(O)cc3)C(=O)C1C1c3ccccc3C2c2ccccc21` (configuration not stated)?
FBW7 activator: inactive; GPR151 activ: inactive; TEAD-YAP inh: inactive; MITF primary: inactive

Results for CCOc1cc(/C=N\NC(=O)c2ccc(N)cc2)ccc1OCc1ccccc1 ?
FBW7 activator: inactive; GPR151 activ: inactive; TEAD-YAP inh: inactive; MITF primary: inactive

Results for COc1ccccc1CN1C(=O)CN(C2CCCCC2)C(=O)C1c1ccc(OC(C)C)c(OC)c1 (configuration not stated) ?
FBW7 activator: inactive; GPR151 activ: inactive; TEAD-YAP inh: inactive; MITF primary: inactive

What do the screens show for `CCCCC(=O)NC(c1ccccc1OC)c1ccc2cccnc2c1O` (configuration not stated)?
FBW7 activator: inactive; GPR151 activ: inactive; TEAD-YAP inh: 73; MITF primary: inactive

What do the screens show for `Nc1nonc1C(=O)N/N=C/c1cc(Cl)cc(Cl)c1O`?
FBW7 activator: inactive; GPR151 activ: inactive; TEAD-YAP inh: inactive; MITF primary: 68

What do the screens show for `O=C(CSc1nnc(NC(=O)Cc2cccs2)s1)Nc1nccs1`?
FBW7 activator: inactive; GPR151 activ: inactive; TEAD-YAP inh: inactive; MITF primary: inactive

Results for COc1ccc(N(C(=O)Nc2cccc([N+](=O)[O-])c2)C(C)C2CC2)cc1 (configuration not stated) ?
FBW7 activator: inactive; GPR151 activ: inactive; TEAD-YAP inh: inactive; MITF primary: inactive

How did CCN(CC)C(=O)Cn1cnc2sc(C(=O)Nc3cccc(Cl)c3)c(C)c2c1=O do in these assays?
FBW7 activator: inactive; GPR151 activ: inactive; TEAD-YAP inh: inactive; MITF primary: inactive

Results for Cc1cccc(N2CCN(C(=O)c3cc(S(=O)(=O)N4CCOCC4)cn3C)CC2)c1C ?
FBW7 activator: inactive; GPR151 activ: inactive; TEAD-YAP inh: inactive; MITF primary: inactive

Results for CCOC(=O)C1=CN(Cc2ccc(F)cc2)C=C(C(=O)OCC)C1c1ccc(SC)cc1 ?
FBW7 activator: 1.9; GPR151 activ: inactive; TEAD-YAP inh: inactive; MITF primary: inactive

What do the screens show for `O=C(Nc1c(F)cccc1F)c1ccccc1Cl`?
FBW7 activator: inactive; GPR151 activ: inactive; TEAD-YAP inh: inactive; MITF primary: inactive

What do the screens show for `O=C(Nc1ccc2nn(-c3ccccc3)nc2c1)C(Cl)(Cl)Cl`?
FBW7 activator: inactive; GPR151 activ: inactive; TEAD-YAP inh: inactive; MITF primary: inactive

What do the screens show for `CC1=C(C(=O)N2CCCC2)C2(CCCCCC2)OC1=O`?
FBW7 activator: inactive; GPR151 activ: inactive; TEAD-YAP inh: inactive; MITF primary: inactive

How did COC(=O)c1ccccc1NC(=O)CN1C(=O)C(C)N(c2ccc(C)cc2)C1=O (configuration not stated) do in these assays?
FBW7 activator: inactive; GPR151 activ: inactive; TEAD-YAP inh: 45; MITF primary: inactive

What do the screens show for `Cc1ccccc1C(=O)Nc1noc2ccccc12`?
FBW7 activator: inactive; GPR151 activ: inactive; TEAD-YAP inh: 43; MITF primary: inactive

What do the screens show for `COc1cc(C(=O)N/N=C(\C)c2ccco2)cc(OC)c1OC`?
FBW7 activator: inactive; GPR151 activ: inactive; TEAD-YAP inh: 53; MITF primary: inactive

How did OCCC1CCCCN1c1ccnc2c(-c3cc4ccccc4o3)cnn12 (configuration not stated) do in these assays?
FBW7 activator: inactive; GPR151 activ: inactive; TEAD-YAP inh: 67; MITF primary: inactive

How did Cc1nc2ccc(S(=O)(=O)NC(C(=O)N3CCCCC3)C(C)C)cc2s1 (configuration not stated) do in these assays?
FBW7 activator: inactive; GPR151 activ: inactive; TEAD-YAP inh: inactive; MITF primary: inactive

What do the screens show for `COc1ccc(NS(=O)(=O)c2cc(C(=O)Nc3ccccc3)ccc2OC)cc1`?
FBW7 activator: inactive; GPR151 activ: inactive; TEAD-YAP inh: inactive; MITF primary: inactive

What do the screens show for `CCOc1ccc(NC(=O)c2ccc(F)c(S(=O)(=O)NC3CCCC3)c2)cc1`?
FBW7 activator: inactive; GPR151 activ: inactive; TEAD-YAP inh: 69.1; MITF primary: inactive

How did COc1ccc(C(=O)Nn2c(C3CC3)nc3ccccc3c2=O)c(OC)c1 do in these assays?
FBW7 activator: inactive; GPR151 activ: inactive; TEAD-YAP inh: inactive; MITF primary: inactive

Results for Cc1nc2cc3c(cc2n1Cc1ccc(C#N)cc1)OCCO3 ?
FBW7 activator: inactive; GPR151 activ: inactive; TEAD-YAP inh: inactive; MITF primary: inactive

Results for O=C(c1ccccc1F)N1CCCC(c2nc(N3CCOCC3)ncc2-c2ccncc2)C1 (configuration not stated) ?
FBW7 activator: inactive; GPR151 activ: inactive; TEAD-YAP inh: 56; MITF primary: inactive

Results for O=[N+]([O-])c1ccc2nc(CCCc3nc4ccc([N+](=O)[O-])cc4[nH]3)[nH]c2c1 ?
FBW7 activator: inactive; GPR151 activ: inactive; TEAD-YAP inh: inactive; MITF primary: inactive

Results for CCN1/C(=C/c2cc[n+](-c3ccc(Cl)cc3)cc2)C=Cc2ccccc21 ?
FBW7 activator: inactive; GPR151 activ: inactive; TEAD-YAP inh: 91; MITF primary: inactive

What do the screens show for `O=C1c2cccc(N3CCCC(C(=O)N4CCC[C@H]4CO)C3)c2C(=O)N1C1CCCC1` (some centres not stated)?
FBW7 activator: inactive; GPR151 activ: inactive; TEAD-YAP inh: inactive; MITF primary: inactive

How did Cc1ncc(CO)c(/C=N/NC(=O)c2ccc(C(C)(C)C)cc2)c1O do in these assays?
FBW7 activator: inactive; GPR151 activ: inactive; TEAD-YAP inh: 83; MITF primary: inactive

What do the screens show for `CCCCN(C)c1nnc(NC(=O)NCc2ccccc2)s1`?
FBW7 activator: inactive; GPR151 activ: inactive; TEAD-YAP inh: 58; MITF primary: inactive

Results for C=CCc1cc(OC)ccc1OCCNCCN ?
FBW7 activator: inactive; GPR151 activ: inactive; TEAD-YAP inh: inactive; MITF primary: inactive

How did N#CCSc1ccc2nnc(-c3ccncc3)n2n1 do in these assays?
FBW7 activator: inactive; GPR151 activ: inactive; TEAD-YAP inh: 39.7; MITF primary: inactive

Results for Nc1ncnc(N(c2ccccc2)C2CCCCC2)c1[N+](=O)[O-] ?
FBW7 activator: inactive; GPR151 activ: inactive; TEAD-YAP inh: inactive; MITF primary: inactive

What do the screens show for `CCOc1ccccc1NC(=O)CCS(=O)(=O)c1ccc2c(c1)SC(C)C(=O)N2` (configuration not stated)?
FBW7 activator: inactive; GPR151 activ: inactive; TEAD-YAP inh: inactive; MITF primary: inactive

Results for OCCC1CCCCN1c1ccnc2c(-c3cccc(C(F)(F)F)c3)cnn12 (configuration not stated) ?
FBW7 activator: inactive; GPR151 activ: inactive; TEAD-YAP inh: 55; MITF primary: inactive

Assay outcomes (PubChem)
